Rows were chosen to be rich in hits. Some 11% of all compounds tested hit in one or more screens of this group.
3T3 cytotox – kills NIH 3T3 cells | AID 1345082 | Potency, µM (top dose mostly 96.7 µM), usual class: inhibitors | NIH 3T3 viability, CellTiter-Glo ATP luminescence, 48-72 h | actives 4.3% (n = 94,000); note: nearly all actives have a fitted effect of over 55% in size
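Cells were seeded at 400 per well, treated with pin-transferred compound, and kept 48 or 72 hr at 37 °C before CellTiter-Glo addition and luminescence imaging of cellular ATP.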
Luciferase inh – Photinus pyralis luciferase inhibition. P08659. purified P. pyralis luciferase, luminescence, biochemical. Potency, µM (top dose mostly 115 µM), hits mostly inhibitors. actives 2.5% (n = 76,000); note: nearly all actives have a fitted effect of over 65% in size
Target sequence (P08659 whole entry, looked up): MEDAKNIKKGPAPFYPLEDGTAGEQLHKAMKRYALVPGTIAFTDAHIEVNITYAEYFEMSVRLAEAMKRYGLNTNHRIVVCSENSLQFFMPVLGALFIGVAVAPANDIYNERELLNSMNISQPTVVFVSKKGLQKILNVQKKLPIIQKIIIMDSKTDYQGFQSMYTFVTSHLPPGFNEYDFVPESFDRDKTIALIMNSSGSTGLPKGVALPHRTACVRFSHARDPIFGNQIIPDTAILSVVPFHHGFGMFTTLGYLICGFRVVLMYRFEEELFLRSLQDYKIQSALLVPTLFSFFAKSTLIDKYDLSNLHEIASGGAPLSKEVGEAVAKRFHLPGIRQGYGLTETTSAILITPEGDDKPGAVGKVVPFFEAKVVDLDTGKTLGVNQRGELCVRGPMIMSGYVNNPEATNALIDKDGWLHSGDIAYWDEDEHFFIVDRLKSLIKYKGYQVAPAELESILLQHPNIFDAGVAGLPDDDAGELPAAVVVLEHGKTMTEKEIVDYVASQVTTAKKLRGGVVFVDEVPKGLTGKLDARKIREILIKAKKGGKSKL
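Luminescence read by CCD imager after adding enzyme (10nM final) to wells holding compound, titrated in qHTS. Substrates 10uM each D-luciferin and ATP; buffer 50mM Tris acetate pH 7.5, 10mM Mg acetate, Tween-20, BSA.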
NPR1 antag – antagonists of human natriuretic peptide receptor Npr1; P16066; HEK293 hNpr1 GloSensor cGMP, ANP-stimulated luminescence; actives 1.6% (n = 76,000); Potency, µM (highest dose often 46.3 µM), actives largely listed as inhibitors; calls by dose curve; note: nearly all actives have a fitted effect of over 60% in size
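Compound pre-incubated 30 min at room temperature on GloSensor-loaded HEK293 cells stably carrying hNpr1 and the pGS-40F cGMP biosensor. Stimulation uses hNppA at 0.1 nM final; luminescence is taken at baseline and 20 min post-agonist.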
HEK293 tox – kills HEK 293 cells; Potency, µM (titrated, usually from 115 µM), most hits filed as inhibitors; actives 6.6% (n = 94,000); HEK 293 viability, ATP luminescence (CellTiter-Glo), 48-72 h; AID 1345083; note: nearly all actives have a fitted effect of over 60% in size
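250 HEK 293 cells/well; compound by pintool; incubated 48 or 72 hr at 37 degree Celsius; CellTiter-Glo added, 10 min RT, luminescence imaged.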
Of the large screens only hits and unclear results are named; the others gave an inactive call; ! = not confirmed by another sample. Unless noted, calls come from the whole dose curve; as a rule, active = well fitted curve in the direction sought with a large enough effect; inconclusive = small, poorly fitted or top-dose-only effect, or another doubt; inactive = no such curve, though single readings can be large; an effect the other way counts as inactive or inconclusive.

O=C(N[C@H]1CO[C@H]2[C@@H]1OC[C@@H]2Nc1nccc(-c2ccc(-c3ccccc3)cc2)n1)c1ccc2c(c1)OCO2	none
CC(C)N[C@H]1C[C@@H](Cc2cc(CC3CCCCC3)on2)C1(C)C	3T3 cytotox 45µM, HEK293 tox 32µM
O=[S+]([O-])(c1ccccc1)N1CC2(COCCN(Cc3ccc(Cl)cc3)C2)C1	3T3 cytotox inconclusive, HEK293 tox inconclusive
COc1ccccc1-c1ccc(CN2CCCCC2C(=O)NCc2ccccc2)cc1 (stereo not drawn)	3T3 cytotox inconclusive, HEK293 tox 31.6µM (no result: Luciferase inh, NPR1 antag)
COc1ccc2nc([C@H]3CCN(Cc4ccc(F)cc4)C3)[nH]c2c1	3T3 cytotox 112µM, Luciferase inh 50µM, HEK293 tox 79µM
Cc1cnc(C2CCC2)n1C1CCN(C(=O)C2(c3ccccc3)CC2)CC1	none
CC(=O)N1CCCC2(C1)CN(C)c1ccc(C(=O)NCCc3ccccc3)cc12 (stereo not drawn)	HEK293 tox inconclusive
O=C(CN1CCOCC1)N1CCNc2cnc(Nc3ccc(-n4ccnc4)cc3)nc2C1	3T3 cytotox 39.8µM
O=C(c1cc2n(n1)CC(c1ccc3c(c1)OCO3)OC2)N1CCCCC1 (stereo not drawn)	3T3 cytotox 40µM, HEK293 tox 35µM
COCC1CN(Cc2ccc(Br)cc2)CC12CCNCC2 (stereo not drawn)	3T3 cytotox inconclusive, HEK293 tox inconclusive
CCc1nncn1C1CCN(S(=O)(=O)c2cccc(Cl)c2)CC1	none
CN1C(=O)[C@@H]2C[C@@H](CN2Cc2nccs2)Oc2ccccc21	HEK293 tox inconclusive
O=C1[C@@H]2C[C@@H](CN2Cc2ccccc2)Oc2ccccc2N1CC1CC1	3T3 cytotox inconclusive, HEK293 tox inconclusive
Cc1noc(C)c1CC(=O)N1CCCC1c1nc(C2CCOCC2)no1 (stereo not drawn)	none
CC(=O)NC1(C)CCN(Cc2ccccc2-c2ccc3c(ccn3C)c2)C1 (stereo not drawn)	3T3 cytotox 89µM, HEK293 tox 100µM
COc1cccc(C(=O)NCC2CCCN(Cc3ccccn3)C2)c1OC (stereo not drawn)	none
COc1ccc(-c2cccc(C(=O)N3CCN(C(=O)c4ccc(C)cc4)CC3)c2)nn1	HEK293 tox inconclusive (no result: Luciferase inh, NPR1 antag)
Cc1nn(-c2cccc(Br)c2)c(C)c1[C@@H]1C=C[C@@H](NC(=O)c2cccs2)C1	3T3 cytotox inconclusive, Luciferase inh inconclusive, HEK293 tox inconclusive
N[C@@H]1CC[C@H](C(=O)N2CCC(Oc3cccc(C(F)(F)F)c3)CC2)C1	3T3 cytotox inconclusive, HEK293 tox 44.7µM
COc1ccc(Nc2ccnc(N3CCC(NC(=O)Cc4ccc(F)cc4)CC3)n2)cc1	3T3 cytotox inconclusive, HEK293 tox 40µM (no result: Luciferase inh, NPR1 antag)
CC(C)Oc1cccc(-c2ccc(C(=O)N(C)C)cc2)c1	3T3 cytotox inconclusive, Luciferase inh inconclusive, HEK293 tox 35.5µM
Cc1ccc2nc([C@H]3CCN(Cc4ccccn4)C3)[nH]c2c1	3T3 cytotox inconclusive, Luciferase inh 40µM, HEK293 tox 50µM
CCCNC(=O)N1CCC(c2noc(COc3ccc(F)cc3)n2)C1 (stereo not drawn)	NPR1 antag inconclusive, HEK293 tox inconclusive
CCn1ccnc1CN(C)Cc1cn(C)nc1-c1ccc(Oc2ccccc2)cc1	3T3 cytotox inconclusive, HEK293 tox 40µM
COc1ccc(C2Cn3cnc(C(=O)N4CCC(C(=O)NCc5ccco5)CC4)c3CO2)cc1 (stereo not drawn)	none
CCn1nccc1C(=O)Nc1cccc(-c2nnc3n2CCCC3)c1	none
CC(C)C(=O)N1CCC(Oc2cnc3c(ccn3-c3cncnc3)c2)CC1	3T3 cytotox inconclusive
COCCn1c2c(c(=O)n1-c1ccccc1)CCN(C(=O)COc1ccccc1)C2	3T3 cytotox inconclusive
O=C(NCCCn1ccnc1)c1ccc2nc(-c3ccc(F)cc3)cn2c1	Luciferase inh inconclusive
CCCn1cc2c3c(cccc31)CN(C(=O)COc1ccc(F)cc1)CC2	3T3 cytotox inconclusive, HEK293 tox 45µM
CN1c2cc(C(=O)Nc3cccc(C#N)c3)ccc2C(=O)N2CCCCC21 (stereo not drawn)	3T3 cytotox inconclusive, Luciferase inh inconclusive, HEK293 tox inconclusive
CC(=O)Nc1ccc(NC[C@@H]2C=C(C)[C@H](Cc3nnc(C)o3)C[C@H]2C(C)C)cn1	HEK293 tox 112µM
CCS(=O)(=O)N1CCCC(c2nc(CCOc3ccc(F)cc3)no2)C1 (stereo not drawn)	HEK293 tox inconclusive
Cc1sc2ccn(CC(C)C)c(=O)c2c1C(=O)N1CCCCC1	HEK293 tox 28µM
CCOC(=O)CN(C1CCCC1)[C@@H]1C[C@@H]2CO[C@H](C(C)C)C[C@@H]2C1	3T3 cytotox inconclusive (no result: Luciferase inh, NPR1 antag)
CCN(CC)C(=O)CCC1CCN(C(=O)c2ccccc2F)CC1	Luciferase inh 35µM
O=c1[nH]c(C2CCCN(CC3CCCC3)C2)nc2ccc(F)cc12 (stereo not drawn)	3T3 cytotox 40µM, HEK293 tox 32µM
CCc1ccccc1S(=O)(=O)N1C[C@@H](F)C[C@H]1C(=O)N1CCc2ccccc2C1	3T3 cytotox 32µM, HEK293 tox inconclusive
O=C(NC1CCCC1)N1CCCC(C(=O)N2CCC(c3nc4ncccc4[nH]3)CC2)C1 (stereo not drawn)	none (no result: Luciferase inh, NPR1 antag)
CC1CCN(c2ccc(-c3cccc(N)c3)nn2)CC1	3T3 cytotox 32µM, Luciferase inh 0.1µM, NPR1 antag 0.63µM, HEK293 tox 32µM
CC(C)c1nc2c(c(-c3ccc(Cl)cc3)n1)CN([S+](=O)([O-])c1cccc(C(F)(F)F)c1)CC2	none
Cc1ccc(C2Cn3nnc(-c4noc(-c5ccc[nH]5)n4)c3CO2)cc1 (stereo not drawn)	none
Cc1cc(C)cc(C(=O)NC2CCN(c3cc(-c4ccc(F)cc4)[nH]n3)C2)c1 (stereo not drawn)	3T3 cytotox 45µM, HEK293 tox inconclusive
CSc1ccc(-c2cccc(CN3CCC(NC(=O)c4ccccc4C)CC3)c2)cc1	none (no result: Luciferase inh, NPR1 antag)
Cn1ncc2c(C(=O)NCCCc3ccccc3)cc(-c3ccc(Cl)nc3)nc21	none (no result: Luciferase inh, NPR1 antag)
CCOC(=O)c1ccc(NC(=O)Cn2ccn3nc4c(c3c2=O)CCCCC4)cc1	3T3 cytotox inconclusive, HEK293 tox 45µM
CC(C)C(=O)N1Cc2ccccc2CC2(CCCN2Cc2ccncc2)C1 (stereo not drawn)	none (no result: Luciferase inh, NPR1 antag)
Cc1c(CN2CCCC(CNC(=O)c3cccc4ccccc34)C2)[nH]c2ccccc12 (stereo not drawn)	3T3 cytotox 20µM, HEK293 tox 18µM
Cc1cc2nc3n(c(=O)c2n1CC(=O)Nc1ccc(Br)cc1F)CCCCC3	3T3 cytotox inconclusive, HEK293 tox 25.1µM
Cc1noc2c(-c3cccnc3N(C)C)cc(-c3ccccc3)nc12	3T3 cytotox inconclusive, HEK293 tox inconclusive
COc1ccc(-c2ccnc3nc(CCc4ccccc4)nn23)c(F)c1	3T3 cytotox inconclusive, HEK293 tox inconclusive
COc1ncc(-c2n[nH]c3c2CC(=O)N(CCOc2ccccc2)C3)cn1	3T3 cytotox inconclusive
Fc1ccc(-c2noc([C@@H]3Cc4nc[nH]c4CN3Cc3cc4ccccc4o3)n2)cc1Cl	3T3 cytotox inconclusive, Luciferase inh inconclusive, HEK293 tox inconclusive
COc1ccccc1-c1cccc(C(=O)N2CCN(C(=O)c3cccc(Cl)c3)CC2)c1	3T3 cytotox inconclusive, HEK293 tox 39.8µM (no result: Luciferase inh, NPR1 antag)
Cc1ccc(-c2noc([C@@H]3Cc4nc[nH]c4CN3Cc3cccs3)n2)cc1	3T3 cytotox 79µM, Luciferase inh 28µM, HEK293 tox 79µM

Screens deposited in PubChem BioAssay by National Center for Advancing Translational Sciences (NCATS).
